IL-1B inflam inh – blocks inflammasome-driven IL-1 beta release | THP-1 LPS/ATP IL-1B secretion, AlphaLISA, 16 h; stronger effect = lower value | activity change, % at 57.5 µM | actives 4.7% (n = 360,000); in the data active = activity change below about -50%; inconclusive = mostly about -30% to -49%
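THP-1 cells pretreated 1 hr with compounds (up to 57.5 uM final), then stimulated with LPS (250 ng/mL final) plus ATP (1.25 mM final); secreted IL-1B measured by AlphaLISA after 16 hr, decreased signal indicating inhibition.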
DT40 TDP1 no CPT – qHTS for Inhibitors of human tyrosyl-DNA phosphodiesterase 1 (TDP1): qHTS in cells in absence of CPT; DT40 Tdp1-/- hTDP1 cells, no CPT, ATP luminescence, 48 h; AID 686978, 2013; Potency, µM (doses to about 46.2 µM), inactives show top-dose activity change, negative = growth inhibition, most hits filed as inhibitors; actives 15% (n = 420,000); note: potency is the fitted concentration of half-maximal effect; nearly all actives have a fitted effect of over 55% in size
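Stably hTDP1-transfected Tdp1-null chicken DT40 cells were treated with library compounds minus camptothecin and grown for at least 48 hr at 37 °C, after which cellular ATP was quantified by luminescence.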
DT40 TDP1 CPT – DT40-hTDP1 cell growth loss with CPT | chicken DT40 Tdp1-/-;hTDP1 cells + 20 nM CPT, ATP luminescence, 48 h | Potency, µM (top dose mostly 46.2 µM), for the others: at the highest dose activity change, negative = growth inhibition, most hits filed as inhibitors | actives 12% (n = 420,000) | AID 686979; note: potency is the fitted concentration of half-maximal effect; nearly all actives have a fitted effect of over 55% in size
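Chicken DT40 Tdp1-/- cells stably complemented with human TDP1 were seeded at 400 cells/well in medium containing 20 nM camptothecin, exposed to pin-transferred compounds, and grown at 37 °C for at least 48 hr. Viability was read as ATP luminescence.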
HT1080 IDH1KD tx – HT-1080 IDH1 knockdown cell toxicity (counter line); HT-1080 IDH1 knockdown viability, ATP luminescence, 48 h; Potency, µM (series often up to 46.1 µM), inactives show at the top dose activity, negative = toxicity, most hits filed as cytotoxic; actives 2% (n = 360,000); AID 686971;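 note: potency is the fitted concentration of half-maximal effect; 0% = DMSO wells and -100% = cell-free medium wells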
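Cytotoxicity counter-line: IDH1KD HT-1080, 48 h, CellTiter-Glo. Curves classed by r2, magnitude and activity.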
HT1080-NT tox – kills 2HG-producing HT-1080-NT fibrosarcoma cells. HT-1080-NT fibrosarcoma viability, CellTiter-Glo ATP luminescence, 48 h. Potency, µM (series often up to 46.1 µM), for the others: top-dose activity, negative = less viability, usual class: cytotoxic. actives 1.6% (n = 360,000). AID 686970;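 note: NT is the 2HG producing partner of a matched IDH1 knockdown line; potency is the fitted concentration of half-maximal effect; 0% = DMSO-treated cells and -100% = media-only wells without cells; nearly all actives have a fitted effect of over 55% in size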
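HT-1080-NT fibrosarcoma cells (2HG-overproducing), 750 cells/well in RPMI with 5% FBS, dosed after 2 h and incubated 48 h at 37C. CellTiter-Glo luminescence normalized to DMSO and no-cell wells; concentration-response curves fitted and classed.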
ELG1 DNA repair – inhibitors of ELG1-dependent DNA repair in HEK293T cells; HEK293T ELG1-luciferase reporter, luminescence, 16 h; DNA damage induced by 5-fluorouridine; Potency, µM (series often up to 46.1 µM), for inactives: at the highest dose activity change, negative = inhibition, most hits filed as inhibitors; actives 2.3% (n = 330,000); note: potency is the fitted concentration of half-maximal effect; nearly all actives have a fitted effect of over 55% in size
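DMSO vehicle served as the neutral condition. Each well held 2,000 cells given 5-fluorouridine plus compound; after 16 hr at 37 °C/5% CO2, ONE-Glo was added and luciferase measured 30 min later.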
* hit, by the source's call; ? = inconclusive; . = not tested or not shown; [ ] = remark or other dose. Rows were chosen to be rich in hits. Some 19% of all compounds tested hit in one or more screens of this group. Unless noted, calls come from the whole dose curve; as a rule, active = well fitted curve in the direction sought with a large enough effect; inconclusive = small, poorly fitted or top-dose-only effect, or another doubt; inactive = no such curve, though single readings can be large; an effect the other way counts as inactive or inconclusive. Unless noted, % is set by controls: 0 for no effect and ±100 for the full control effect.

SMILES	IL-1B inflam inh	DT40 TDP1 no CPT	DT40 TDP1 CPT	HT1080 IDH1KD tx	HT1080-NT tox	ELG1 DNA repair
CC(C)c1ncc([N+](=O)[O-])n1C	.	8.2%	15.7%	.	.	.
CN(C)c1ccc(NC(=O)c2sc(SCC(=O)Nc3ccc(Br)cc3)nc2N)cc1	-5.2	7.0%	-9.6%	10.3%	2.4%	5.8%
O=C(NC12CC3CC(CC(C3)C1)C2)c1ccc(-c2ccc(Br)cc2)o1	?	16.4µM*	23.1µM*	?	-7.5%	?
CCn1c(=O)n(-c2ccc(C)c(F)c2)c(=O)c2sc3ccccc3c21	.	?	-28.2%	.	.	.
COCCNC(=O)C(c1ccc(C)cc1)N(C(=O)C(=O)NC1CCCC1)c1ccc2c(c1)OCCO2 (stereo unspecified)	28.3	0.4%	-7.3%	5.6%	-0.2%	3.4%
Cc1ccccc1NC(=O)c1sc2nc(N3CCOCC3)c3c(c2c1N)CCCC3	-15.2	7.31µM*	?	0.5%	5.1%	?
CC1=C(C(=O)N(C)C)CC(CC(=O)NC(c2ccccc2)c2ccccc2)C(=O)N1CCCN1CCCC1=O (stereo unspecified)	-1.5	-19.9%	-11.4%	10.2%	13.3%	.
COc1ccc(NC(=O)C(=O)c2cn(CC(=O)N3CCCC3)c3ccccc23)cc1OC	-27.2	13µM*	16.4µM*	-23.0%	-1.8%	-20.7%
CSCC[C@H](CO)NC(=O)[C@H]1O[C@@H](n2cnc3c(N)ncnc32)[C@H](O)[C@@H]1O	2.8	-9.0%	-11.9%	16.5%	8.5%	.
COc1ccccc1C1C(C(N)=O)=C(C)Nc2nc(SCc3ccccc3F)nn21 (stereo unspecified)	.	-15.8%	?	.	.	.
Cn1c(SCC(=O)NCc2ccc3c(c2)OCO3)nc2scc(-c3cccs3)c2c1=O	22.4	?	?	1.0%	-11.2%	13µM*
CC(C)CCNc1nc(-c2ccco2)c2c(c1C#N)CCCC2	20.0	?	?	?	?	12.0%
COc1ccccc1C/C(N)=N/OC(=O)c1cccs1	9.2	?	?	-27.2%	?	-0.9%
CCOC(=O)CNC(c1ccccc1)c1cc(Br)ccc1NC(=O)OCC (stereo unspecified)	-4.5	?	?	0.6%	3.6%	-19.9%
CSc1cccc(NS(=O)(=O)c2ccc(C(C)=O)cc2)c1	22.2	?	?	0.6%	?	7.3µM*
CC(C)NC(=O)C1(C)CCN1C(=O)C1(c2ccccc2)CCCC1 (stereo unspecified)	51.6	?	?	1.9%	-3.4%	.
CC(C)(C)c1ccc(NC(=O)N2CCCN(c3c(Cl)cncc3Cl)CC2)cc1	-64.6*	7.31µM*	16.4µM*	-13.8%	?	?
CC(=O)N1N=C(c2ccccc2)CC1c1ccc(F)cc1 (stereo unspecified)	7.8	?	-27.6%	6.2%	-2.8%	?
CCCCN1C(=N)N([C@@H](C)CN2CCC[C@H]2CN2C(N)=NC[C@H]2CC(C)C)C[C@H]1[C@H](C)CC	0.0	16.4µM*	23.1µM*	0.6%	7.2%	-0.6%
CC(C)CC1C(=O)N(Cc2cn(CCC3OCCCO3)nn2)CCS(=O)(=O)N1Cc1ccc(-c2cccc(CO)c2)cc1 (stereo unspecified)	-19.6	?	-25.7%	5.0%	8.3%	.
COc1ccc(C(=O)Nc2nnc(S(=O)(=O)N3CCOCC3)s2)cc1	-1.8	1.4%	-14.0%	0.8%	-1.8%	4.5%
Cc1cccc(C(=O)Nc2c3c(nn2-c2ccc(Cl)cc2)CS(=O)(=O)C3)c1	.	-26.2%	-18.6%	.	.	.
CCOC(=O)N1CCN(C(=O)Cn2ncc3c2-c2ccccc2OC3)CC1	-20.4	-12.1%	?	-2.9%	0.0%	7.0%
COc1ccc(NC(=O)c2cc(CC(C)C)nc3ccccc23)cc1	?	?	-17.3%	-1.7%	-3.4%	23.1µM*
O=C(CSc1nnc(COc2ccccc2)o1)N1CCOCC1	0.0	-16.5%	-10.9%	10.7%	12.9%	14.2%
SMILES	IL-1B inflam inh	DT40 TDP1 no CPT	DT40 TDP1 CPT	HT1080 IDH1KD tx	HT1080-NT tox	ELG1 DNA repair
O=C1CC(N2CCN(S(=O)(=O)c3ccc([N+](=O)[O-])cc3)CC2)C(=O)N1c1ccccc1F (stereo unspecified)	15.7	12.2%	-12.5%	-0.4%	-3.5%	8.6%
COc1cccc(CNC(=O)Cn2nc(C)c3sc4ccccc4c3c2=O)c1OC	.	-13.1%	-12.4%	.	.	.
CCCOc1ccc(C(=O)Nc2ccc(NC(=O)c3ccccc3)c(Br)c2)cc1	.	-70.8%	14.6µM*	.	.	.
Cc1ccc(CN2CCc3nc(N4CCN(c5ccccc5F)CC4)ncc3C2)cc1C	.	-3.7%	-27.6%	.	.	.
Cc1c(C(=O)c2ccc(F)cc2)c2ccccn2c1CCc1ccccn1	-85.7*	?	?	-19.7%	-25.5%	-6.0%
COc1ccc(NC(=O)c2c(NC(=O)c3cccc(C)c3)sc3c2CCC3)cc1	.	2.6%	8.3%	.	.	.
COc1ccc(OC)c(NC(=O)Cn2c(=O)n(Cc3nc(C)no3)c(=O)c3ccccc32)c1	.	3.2%	-3.6%	.	.	.
COC(=O)[C@@]1(Cc2ccc(F)cc2)[C@H]2c3cc(C(=O)N4CCCC4)n(Cc4ccc(S(C)(=O)=O)cc4)c3C[C@H]2CN1C(=O)c1ccccc1	-21.5	18.4µM*	?	?	-27.7%	.
Cc1c(Cl)cccc1-n1ncc(C(=O)N2CCc3ccccc3C2)c1C1CCN(C(=O)OC(C)(C)C)CC1	.	20.6µM*	?	.	.	.
Cc1ccc(-c2[nH]nc(N)c2N=Nc2cccc(Cl)c2C)cc1	-76.2*	13µM*	?	?	?	?
COc1ccc(C(=O)N2CCC(C(=O)Nc3ccccc3Cl)CC2)cc1	.	-14.3%	1.2%	.	.	.
Cc1[nH][nH]c(=O)c1C(c1c(C)[nH][nH]c1=O)c1cn(Cc2cccc3ccccc23)c2ccccc12	-4.2	7.31µM*	8.2µM*	?	?	-16.2%
COCCn1c(=O)sc2ccccc2c1=O	64.7	?	20.6µM*	12.3%	?	6.1%
Cc1ccc(C(=O)Nc2ccsc2C(=O)O)cc1	-27.6	14.6µM*	?	-23.2%	-26.5%	?
O=C(NNc1c2ccccc2nc2ccccc12)c1cccc(O)c1	-79.7*	11.6µM*	?	-0.2%	-9.9%	14.6µM*
O=C(CN(CC1CCCO1)C(=O)CNS(=O)(=O)c1ccc(F)cc1)NC1CCCC1 (stereo unspecified)	-10.1	-24.0%	-4.3%	7.1%	-0.4%	0.2%
Cc1cc(C(=O)Nc2ccc(Cl)cc2)c2c(C)nn(-c3ccccc3)c2n1	.	?	9.2µM*	.	.	.
CC(C)(C)c1ccc(C(=O)Nc2ccc(Cl)cc2)cc1	-18.1	-6.3%	-11.9%	0.1%	14.1%	?
COC(/C=C/Nc1ccc(OC)cc1)=C(C#N)C#N	-58.9*	1.3%	-7.0%	-0.5%	-11.6%	?
COc1ccc(-c2cnc3c(NC(C)=O)cc(-c4cccc(C(=O)N(C)C)c4)cn23)cc1OC	-17.9	13µM*	20.6µM*	-0.6%	-21.3%	.

Compound activity from PubChem.
